Experimental data published in PubChem BioAssay AID777 (Sanford-Burnham Center for Chemical Genomics, 2007).
Screen size: about 96,000 compounds; about 19,000 (20%) were called active. Only a sample is shown. Unmarked numbers belong to inactive results.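 Rule for the calls: active = blocking of liver enzyme CYP2C9 beyond about 50% at 5 µM (limit read from the data); inactive = the rest.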

Each compound was assayed against Cytochrome P450 2C9 (Homo sapiens) (UniProt P11712) (assay: blockers of cytochrome P450 2C9 activity – biochemical, luminescence, ADME assay, primary screen (AID 777)). Details: CYP2C9 Supersomes, luciferin-H conversion, at 5 µM, stronger effect = higher value.
Cytochrome P450 2C9 (Homo sapiens), sequence (P11712 whole entry, looked up): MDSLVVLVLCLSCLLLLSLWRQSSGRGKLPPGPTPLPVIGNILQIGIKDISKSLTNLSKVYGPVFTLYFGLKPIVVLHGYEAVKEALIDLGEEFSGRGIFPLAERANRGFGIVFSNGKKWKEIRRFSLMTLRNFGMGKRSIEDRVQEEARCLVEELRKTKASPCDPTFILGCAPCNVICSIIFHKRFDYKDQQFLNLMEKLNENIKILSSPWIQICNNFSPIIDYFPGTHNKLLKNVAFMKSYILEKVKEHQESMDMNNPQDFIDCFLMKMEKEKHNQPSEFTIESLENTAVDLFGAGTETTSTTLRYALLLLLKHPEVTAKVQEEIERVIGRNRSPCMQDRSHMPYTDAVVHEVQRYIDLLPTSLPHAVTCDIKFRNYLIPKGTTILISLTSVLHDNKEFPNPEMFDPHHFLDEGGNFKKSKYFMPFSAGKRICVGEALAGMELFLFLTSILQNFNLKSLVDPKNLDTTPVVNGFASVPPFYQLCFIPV

| Compound | inhibition |
| --- | --- |
| CN(c1ccc(C(=O)NCc2ccccn2)cc1)S(C)(=O)=O | -10.8% |
| Cc1ccc(S(=O)(=O)N2CCN(C(=O)CCC(=O)NC3CCCc4ccccc43)CC2)cc1 (configuration not stated) | 32.1% |
| O=C(O)c1cc(S(=O)(=O)N2CCCCCC2)c(Cl)cc1Cl | 22.4% |
| O=C(Nc1ccc2sc3ccccc3c(=O)c2c1)c1ccccc1Cl | -9% |
| C[C@H](NC(=O)OC(C)(C)C)c1nnc(SCC(N)=O)o1 | 30.9% |
| COc1ccc2nc(SCC(=O)Nc3c(C)cc(C)cc3C)[nH]c2c1 | 81.5% (active) |
| Cc1ccc(-n2c(SCC(=O)NCc3ccc4c(c3)OCO4)nnc2-c2cccnc2)c(C)c1 | 62.7% (active) |
| Cn1c(=O)[nH]c(=O)c2c1nc(N1CCN(CCO)CC1)n2CCSc1nc2ccccc2s1 | -5.4% |
| Cc1nc(NC(=O)C23CCC(C)(C(=O)O2)C3(C)C)sc1C (configuration not stated) | -3.9% |
| COC(=O)CCNc1ccc2c(c1)OCCO2 | -2.2% |
| C=CCn1c(SCC(=O)/C(C#N)=C(\C)N)nc2sc(C)c(C)c2c1=O | 38.5% |
| S=c1[nH]nc2c3c4c(sc3ncn12)CCCC4 | 20.5% |
| Cc1ccc(C(c2sc3nc(C)nn3c2O)N2CCN(c3ccccc3)CC2)cc1 (configuration not stated) | 36% |
| CCCC(NS(=O)(=O)c1ccc(OC)cc1)C(=O)O (configuration not stated) | 12.5% |
| Cc1cc(C)cc(OCc2nnc(SCC(=O)OC3CCCCC3)o2)c1 | -1.3% |
| CSCCC1NC2(C(=O)Nc3ccc(Cl)cc32)[C@@H]2C(=O)N(C3CCCC3)C(=O)[C@H]12 (some centres not stated) | 76.1% (active) |
| CC(C)(CCl)C(=O)Nc1ccc(Sc2ccc(F)cc2)cc1 | 84.9% (active) |
| COc1ccc(C(=O)Nc2ccc(CN3CCOCC3)cc2)cc1 | 22.1% |
| CCC(c1nnnn1C1CCCC1)N(Cc1cccs1)Cc1cc2cccc(C)c2[nH]c1=O (configuration not stated) | -52.1% |
| CC(=O)NC(C)(C)C1CC=C(C)/C(=N\O)C1 (configuration not stated) | -8.6% |
| O=c1oc2c(Cl)cc(Cl)cc2cc1-c1nnc(Nc2ccccc2F)s1 | -4.3% |
| O=C(Nc1ccc(Cl)cc1)c1ccsn1 | -4.3% |
| Cc1cc2[nH]ncc2cc1NC(=S)NC(=O)c1ccccc1 | 97.8% (active) |
| COc1cc(OC)c(C(=O)Nc2ccc(N(C)C)cc2)cc1OC | 33.3% |
| CCOC(=O)c1c(C2CC2)csc1NC(=O)CSCc1c(C)noc1C | 65% (active) |

| Compound | inhibition |
| --- | --- |
| Cc1ccc2cccc(O)c2[n+]1[O-] | 11.3% |
| N#CC(C(=O)c1ccc(S(=O)(=O)N2CCCCCC2)cc1)c1nc2ccccc2[nH]1 (configuration not stated) | 67.8% (active) |
| Cc1cccc(N2CCN(C(=O)C3CCN(S(=O)(=O)c4cnc[nH]4)CC3)CC2)c1C | 30.4% |
| Fc1ccc(-c2ccc(-c3nn4c(-c5ccco5)nnc4s3)o2)cc1 | 7.3% |
| Nc1c(-c2ccc(F)cc2)cnn1C1CCS(=O)(=O)C1 (configuration not stated) | -14.9% |
| COc1ccc(C(=O)OCC(=O)NCC2CCCCC2)cc1S(=O)(=O)N1CCCc2ccccc21 | 9.6% |
| Cc1ccc(C2CC2C(=O)NN)cc1 (configuration not stated) | 15.8% |
| Cc1ccc2c(c1)N(CC(=O)N1CCCc3ccccc31)C(=O)C(C)O2 (configuration not stated) | 22% |
| CCN(CC)c1ccc(NC(=O)c2ccc(Cl)nc2)cc1 | -69.8% |
| CCCC1CC(C)(C(=O)Cn2[nH]c(=O)ccc2=O)OC1=O (configuration not stated) | -20.1% |
| CCC(C)(C)n1nnnc1C(c1cccs1)N1CCN(Cc2ccccc2)CC1 (configuration not stated) | 43.4% |
| C=C(C)Cn1c(C)cc(C)c(S(=O)(=O)c2ccccc2C)c1=O | 36.5% |
| CC(c1ccco1)N(C(=O)c1ccc(S(=O)(=O)N2CCCCC2)cc1)c1ccccn1 (configuration not stated) | 56.9% (active) |
| COc1ccc(CCNC(=O)CN2CCC(n3nnc4cc(F)ccc43)CC2)cc1OC | 28.1% |
| CCn1c(COc2ccccc2)nnc1SCC(=O)Nc1ccc2c(c1)OCCO2 | 6.8% |
| Cc1cc(=O)n2c3c(cccc13)CCC2 | -60.9% |
| COc1cc(C2C(C#N)=C(C)NC3=C2C(=O)CC(C)(C)C3)ccc1O (configuration not stated) | 58.5% (active) |
| COc1cccc(-c2nn(C)c3sc(C(=O)N4CCN(c5ccccc5)CC4)cc23)c1 | 68.5% (active) |
| Cc1ccc(Cc2cnc(NC(=O)/C(C#N)=C/c3ccc(-c4cccc([N+](=O)[O-])c4)o3)s2)cc1 | 25.6% |
| CCCCN(CCCC)C(=O)CCS(=O)(=O)c1ccc2c(c1)n(C)c(=O)c(=O)n2C | 14.4% |
| CCOC(=O)N1CCN(S(=O)(=O)c2cc(Br)cc3c2N(C(=O)C2CC2)CC3)CC1 | 50.2% (active) |
| Cc1ccc(O)c(NC(=O)COc2cc(C)ccc2C)c1 | -59.4% |
| Cc1oc(CC(C)C)c(CN2CCCC2)c1C(=O)O | -18.2% |
| Cc1ccc(F)c(NC(=O)CCc2ccccc2)c1 | -15.7% |
| CCOC(=O)Cc1csc(NC(NC(=O)OCC)(C(F)(F)F)C(F)(F)F)n1 | 22.3% |

| Compound | inhibition |
| --- | --- |
| COc1ccc(-n2nnnc2SCC(=O)Nc2ccccc2)cc1 | -7.3% |
| CS(=O)(=O)NCc1ccc(C(=O)NCc2ccccc2)cc1 | -6.7% |
| CC(C)(O)C(=O)NN(C(=O)c1ccccc1)c1cccc(Br)c1 | -6.8% |
| CCOCCn1c(C(C)C)nc2ccccc21 | 5.1% |
| CN1CCCC(OC(=O)COc2ccc(Br)cc2)C1 (configuration not stated) | -1.2% |
| Cc1cc(=O)oc2cc(OCC3CC(c4ccccc4Cl)=NO3)ccc12 (configuration not stated) | 65.7% (active) |
| COc1ccccc1NC(=O)CSc1nnc(Cc2cccn2C)n1-c1ccc(F)cc1 | 62.7% (active) |
| Cn1c(=O)n(C)c2cc(S(=O)(=O)N3CCCc4ccccc43)ccc21 | 66.5% (active) |
| O=S(=O)(c1ccc(Br)cc1)c1nc(-c2ccccc2)oc1NCc1cccnc1 | 17.3% |
| Cc1nn2c3ccccc3nc2n(C)c1=O | -5.7% |
| COc1ccc(C2CC(c3ccc(C)cc3)Nc3nc(N)nn32)cc1 (configuration not stated) | 27.3% |
| COc1ccc(C(=O)n2nc(-c3ccc(Cl)cc3)nc2N)cc1OC | -12.4% |
| Cn1c2c(c(=O)n(C)c1=O)CN(Cc1ccco1)CN2 | -11.6% |
| Cc1ccc(S/C(=N\S(=O)(=O)c2ccc(Cl)cc2)c2ccccc2)cc1 | 48.7% |
| CC(C)(C)c1cc(CN2CCN(CCC#N)CC2)cc(C(C)(C)C)c1O | 4.9% |
| COc1ccc(-n2nc3c(c2NC(=O)Cc2cccc(C)c2)CS(=O)C3)cc1 (configuration not stated) | -1.9% |
| CCCCOCCCNC(=O)c1ccccc1OCC | -187% |
| Cc1ccccc1/[N+]([O-])=C/c1ccncc1 | 12.4% |
| O=C(c1ccccc1Oc1ccccc1)N1CCN(c2ccc(F)cc2)CC1 | 77% (active) |
| Cc1cccc(NC(=S)N2CCC(c3nc4ccccc4s3)CC2)c1 | -16.4% |
| Cc1ccc(N)cc1-n1c(C)ccc1C | -1.6% |
| CC(C)c1nc(-c2ccccn2)no1 | 3.9% |
| CSc1nc(-c2ccco2)nn1C(=O)CCc1ccccc1 | -12.3% |
| COc1cccc2c1OCC1COc3c(c(=O)n(C)c(=O)n3C)C21 (configuration not stated) | -6% |
| COc1ccc(-c2oc3ncn(Cc4ccco4)c(=N)c3c2-c2ccc(OC)cc2)cc1 | 27.6% |

| Compound | inhibition |
| --- | --- |
| CCC1(CC)Cc2ccccc2-c2nc3ccccc3c(=O)n21 | 19.3% |
| CCOC(=O)Nc1ccc(NC(=O)OCC)cc1 | -16.2% |
| O=S(=O)(NCCOc1cccc2cccnc12)c1ccc(F)cc1 | -234% |
| COc1ccc(-n2c(SCC(=O)OC(C)C)nnc2-c2ccccn2)cc1 | -13.5% |
| COc1cccc(-n2c(Cc3cc(=O)[nH]c(=O)[nH]3)nnc2SCC(=O)Nc2ccccc2)c1 | -48.2% |
| O=C(NCc1ccco1)C1CCCN(S(=O)(=O)c2ccccc2)C1 (configuration not stated) | 30.4% |
| CCCCNc1nc2c(c(=O)[nH]c(=O)n2C)n1CCOc1ccccc1 | 23.9% |
| COc1ccc2[nH]c(=O)c(CN(Cc3nnnn3CCc3ccccc3)CC3CCCO3)cc2c1 (configuration not stated) | 68% (active) |
| CNC(=O)c1nnn(-c2ccccc2)c1C(=O)NC | -7.1% |
| CCN(CC)C(=O)CSc1nnc(-c2cnccn2)n1-c1ccc(C)cc1 | 8.8% |
| Cn1c2ccccc2n2c(=O)c(=O)n(CC(=O)c3ccc(F)cc3)nc12 | -18% |
| O=C(NCc1ccc(Cl)cc1)c1cc(=O)nc2sc(-c3ccccc3)nn12 | 2.9% |
| COCC(C)N=CC1=C(O)CC(C)(C)CC1=O (configuration not stated) | -5.7% |
| O=S(=O)(c1ccccc1)N(CC(O)CN1CCCCC1)c1ccccc1 (configuration not stated) | 56% (active) |
| Cc1ccc(C(=O)N/C(=C/c2ccco2)C(=O)NCCc2c[nH]c3ccccc23)cc1C | 52.5% (active) |
| O=C(c1cccs1)N1CCCC(c2nc(-c3ccc(F)cc3)no2)C1 (configuration not stated) | 76.9% (active) |
| CSc1ccccc1-c1nnc(-c2ccc(Cl)cc2)o1 | -19.4% |
| COc1ccc(C2C(C(=O)N3CCN(c4ccc(OC)cc4)CC3)c3ccccc3C(=O)N2C)cc1 (configuration not stated) | 1.9% |
| CCOC(=O)C1=C(C)Nc2sc(C(=O)c3ccc(Br)cc3)c(N)c2C1c1ccc(C(=O)OC)cc1 (configuration not stated) | 91.9% (active) |
| CCc1nc2oc3ccccc3c(=O)c2c(=O)n1Cc1ccc(OC)cc1 | 6.4% |
| COc1ccc(C(=O)NC(=O)CSc2nnc(-c3ccco3)n2-c2ccccc2)cc1 | -13.3% |
| CCCc1cc(=O)[nH]c(SCC(=O)OCc2ccccc2)n1 | 38.5% |
